According to PubChem BioAssay (NCATS):
Inconclusive results are not listed. The source made the active and inactive calls. Calls come from the whole dose curve; as a rule, active = well fitted inhibition curve with a large enough effect; inconclusive = small, poorly fitted or top-dose-only effect; inactive = flat fitted curve, though single readings scatter.

System: TAB109
Assay: qHTS profiling for inhibitors of Plasmodium falciparum proliferation (AID 504749);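 note: 0% = DMSO vehicle and full inhibition = artemisinin control; nearly all actives have a fitted effect of over 60% in size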
Settings: P. falciparum in erythrocytes, SYBR Green DNA, 72 h; series mostly up to 28.7 µM; activity, negative = inhibition: at the top concentration
Procedure, shortened: (§1)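 Parasite proliferation within erythrocytes, 72 h exposure. Endpoint: SYBR Green I fluorescence after overnight lysis at room temperature. Controls: 0.29 uM artemisinin, DMSO.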

activity, negative = inhibition, inactive:
N[C@H](COP(=O)(O)O)C(=O)O 8.72%
C[N+]1(C)[C@@H]2CC(OC(=O)[C@@H](CO)c3ccccc3)C[C@@H]1[C@H]1O[C@H]12 (stereo not given in full) 10.1%
C(=C/c1ccccc1)/CN1CCN(C(c2ccccc2)c2ccccc2)CC1 5.53% [at 12.8 µM]
COc1cc2nc(N(C)CCCNC(=O)[C@@H]3CCCO3)nc(N)c2cc1OC 5.76% [at 12.8 µM]

System: TAB113
Assay: as above
Settings: P. falciparum in erythrocytes, SYBR Green DNA, 72 h; series mostly up to 28.7 µM; activity, negative = inhibition: at the top concentration
Procedure, shortened: as §1

activity, negative = inhibition, inactive:
CC(=O)N1CCN(c2ccc(OC[C@@H]3CO[C@@](Cn4ccnc4)(c4ccc(Cl)cc4Cl)O3)cc2)CC1 -6.49%
OC[C@H](S)CS -6%
N[C@H](COP(=O)(O)O)C(=O)O 16.7%
C[N+]1(C)[C@@H]2CC(OC(=O)[C@@H](CO)c3ccccc3)C[C@@H]1[C@H]1O[C@H]12 (stereo not given in full) -0.53%
C(=C/c1ccccc1)/CN1CCN(C(c2ccccc2)c2ccccc2)CC1 -8.31% [at 12.8 µM]
COc1cc2nc(N(C)CCCNC(=O)[C@@H]3CCCO3)nc(N)c2cc1OC -2.13% [at 12.8 µM]
